Experimental data taken from PubChem BioAssay (Tox21).
Results filed as inconclusive are left out. The source made the active and inactive calls. Calls follow the shape of the dose curve; as a rule, active = well fitted cell-killing curve with a large enough effect in the repeat runs; inconclusive = weak or mixed curves, or effect the other way; inactive = flat fitted curve, though single readings scatter.
% is scaled to controls: 0 for no effect and ±100 for the full control effect.

Assay: qHTS assay to identify small molecule antagonists of the constitutive androstane receptor (CAR) signaling pathway - cell viability counter screen (AID 1224837); also: nearly all actives have a fitted effect of over 45% in size
Settings: HepG2-CYP2B6-hCAR viability, CellTiter-Fluor, 23 h, co-treated with 50 nM CITCO; series mostly up to 92.4 µM; activity change, negative = cytotoxicity: at the top concentration
Outline: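 Counter screen run in HepG2-CYP2B6-hCAR cells: 4 hr settle, compound titration (15 concentrations) with 50 nM CITCO, 23 hr at 37 C/5% CO2, CellTiter-Fluor fluorescence.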
For `O=C(O)CNC(=O)c1ccc([N+](=O)[O-])cc1`, the “activity change, negative = cytotoxicity” value was 1.13% (inactive).
For `Cn1cc(S(C)=O)c(=O)c2ccc(F)cc21` (configuration not stated), the “activity change, negative = cytotoxicity” value was 1.47% [at 42.5 µM] (inactive).
With `C=CCOCC(CC)(CO)COCC=C` the “activity change, negative = cytotoxicity” value was 2.9% (inactive).
In the case of `CC(=O)Nc1ccc(S(N)(=O)=O)cc1`, the “activity change, negative = cytotoxicity” value is reported as 0.924% (inactive).
With `C=C1CC[C@H]2C[C@@H]1C2(C)C` the “activity change, negative = cytotoxicity” value was 1.97% (inactive).
For `CCCCCCCCS(=O)(=O)Cl`, the “activity change, negative = cytotoxicity” value was 16.5% (inactive).
In the case of `C=C[Si](OC(=C)C)(OC(=C)C)OC(=C)C`, the “activity change, negative = cytotoxicity” value is reported as 1.8% (inactive).
With `O=C1NC(=O)[C@@]2(CCOc3ccc(F)cc32)N1` the “activity change, negative = cytotoxicity” value was 6.84% [at 42.5 µM] (inactive).
With `CC/C=C\CC/C=C/CO` the “activity change, negative = cytotoxicity” value was -0.864% (inactive).
In the case of `CN1CCCC1`, the “activity change, negative = cytotoxicity” value is reported as 0.763% (inactive).
For `O=c1cc(CO)occ1O`, the “activity change, negative = cytotoxicity” value was 14.7% [at 42.5 µM] (inactive).
For `CC(=O)CC(C)C`, the “activity change, negative = cytotoxicity” value was 3.72% (inactive).
In the case of `CO[Si](CCCOCC1CO1)(OC)OC` (configuration not stated), the Potency is reported as “inactive”.
In the case of `CCN(CC)CCNC(=O)c1cc(S(C)(=O)=O)ccc1OC`, the “activity change, negative = cytotoxicity” value is reported as 8.95% [at 42.5 µM] (inactive).
For `N=C(N)c1ccccc1`, the “activity change, negative = cytotoxicity” value was 2.87% (inactive).
With `O=c1cc(-c2ccccc2)oc2ccccc12` the Potency was “inactive”.
In the case of `COc1ccc2c(c1)CCCC2=O`, the “activity change, negative = cytotoxicity” value is reported as 1.06% [at 42.5 µM] (inactive).
With `NC(=O)c1cn(Cc2c(F)cccc2F)nn1` the “activity change, negative = cytotoxicity” value was 2.16% [at 42.5 µM] (inactive).
In the case of `NC(CSCC(=O)O)C(=O)O` (configuration not stated), the “activity change, negative = cytotoxicity” value is reported as 6.13% [at 42.5 µM] (inactive).
In the case of `O=C1CCCCCCCCCCCN1`, the Potency is reported as “inactive”.
With `Cc1cnc(NS(=O)(=O)c2ccc(N)cc2)nc1` the “activity change, negative = cytotoxicity” value was -1.75% [at 42.5 µM] (inactive).
In the case of `CC(=O)N(CC(O)CO)c1c(I)c(C(=O)NCCO)c(I)c(C(=O)NCC(O)CO)c1I` (configuration not stated), the “activity change, negative = cytotoxicity” value is reported as 4.2% [at 42.5 µM] (inactive).
In the case of `C/C=C(\C)C#N`, the “activity change, negative = cytotoxicity” value is reported as 3.95% (inactive).
For `COC(=O)CCSCCC(=O)OC`, the “activity change, negative = cytotoxicity” value was -0.0057% (inactive).
With `COc1ccccc1OCC(O)CN1CCN(CC(=O)Nc2c(C)cccc2C)CC1` (configuration not stated) the “activity change, negative = cytotoxicity” value was -11.8% [at 42.5 µM] (inactive).
With `CN(C)CCCSc1ccccc1NC(=O)/C=C/c1ccccc1` the “activity change, negative = cytotoxicity” value was -13.1% [at 42.5 µM] (inactive).
For `CC(=O)OCC(=O)[C@@]1(O)CC[C@H]2[C@@H]3CCC4=CC(=O)CC[C@]4(C)[C@H]3C(=O)C[C@@]21C`, the “activity change, negative = cytotoxicity” value was 2.73% [at 42.5 µM] (inactive).
